According to the supplement of paper PMC10849652:
About 8,800 targets were measured; listed, in parts, are those with a hit and a random draw of the rest. About 0.5% of all pairs of compound and target were hits.

How the values were obtained:
Assay in all cases: log2 fold change, soluble protein after heating vs DMSO (PISA); higher = thermal stabilisation; K562 lysate, 10 uM; active = over 0.2 and 3.5 SD of the protein, either way, in both replicates (recomputed)
lapatinib = compound: CS(=O)(=O)CCNCc1ccc(-c2ccc3ncnc(Nc4ccc(OCc5cccc(F)c5)c(Cl)c4)c3c2)o1 [lapatinib]
Procedure, shortened: (§1)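 K562 pellets were dounce-homogenised in PBS pH 7.4 containing 1 mM MgCl2, and the crude extract, at 1 mg/mL protein, was exposed to 10 μM compound for 30 min. Aliquots were heated for 3 min across 48°C-58°C, pooled, brought to 0.5% NP-40 at 4°C and spun at 21,000xg for 90 min, with the supernatant taken as soluble protein. TMTpro 16plex LC-MS/MS with equalised channel sums quantified that protein. Values are log-two fold changes in thermal stability relative to solvent controls, taken from duplicates.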

pictilisib = compound: CS(=O)(=O)N1CCN(Cc2cc3nc(-c4cccc5[nH]ncc45)nc(N4CCOCC4)c3s2)CC1 [pictilisib]
Procedure, shortened: as §1

crizotinib = compound: C[C@@H](Oc1cc(-c2cnn(C3CCNCC3)c2)cnc1N)c1c(Cl)ccc(F)c1Cl [crizotinib]
Procedure, shortened: as §1

[1] = compound: C[C@H](C1=CC=C(C=C1)C(=O)NC2=C3C=CNC3=NC=C2)N
Procedure, shortened: as §1

duvelisib = compound: C[C@H](Nc1ncnc2nc[nH]c12)c1cc2cccc(Cl)c2c(=O)n1-c1ccccc1 [duvelisib]
Procedure, shortened: as §1

gandotinib = compound: Cc1cc(Nc2cc(CN3CCOCC3)c3nc(C)c(Cc4ccc(Cl)cc4F)n3n2)n[nH]1 [gandotinib]
Procedure, shortened: as §1

tozasertib = compound: Cc1cc(Nc2cc(N3CCN(C)CC3)nc(Sc3ccc(NC(=O)C4CC4)cc3)n2)n[nH]1 [tozasertib]
Procedure, shortened: as §1

doramapimod = compound: Cc1ccc(-n2nc(C(C)(C)C)cc2NC(=O)Nc2ccc(OCCN3CCOCC3)c3ccccc23)cc1 [doramapimod]
Procedure, shortened: as §1

bafetinib = compound: Cc1ccc(NC(=O)c2ccc(CN3CC[C@H](N(C)C)C3)c(C(F)(F)F)c2)cc1Nc1nccc(-c2cncnc2)n1 [bafetinib]
Procedure, shortened: as §1

[2] = compound: Cc1cccc(CC(=O)N2CCc3c2ccc(-c2cn(C)c4ncnc(N)c24)c3F)n1
Procedure, shortened: as §1

nilotinib = compound: Cc1cn(-c2cc(NC(=O)c3ccc(C)c(Nc4nccc(-c5cccnc5)n4)c3)cc(C(F)(F)F)c2)cn1 [nilotinib]
Procedure, shortened: as §1

[3] = compound: Cc1nc(Nc2n[nH]c3c2CN(C(=O)N[C@H](CN(C)C)c2ccccc2)C3(C)C)c2sccc2n1
Procedure, shortened: as §1

dasatinib = compound: Cc1nc(Nc2ncc(C(=O)Nc3c(C)cccc3Cl)s2)cc(N2CCN(CCO)CC2)n1 [dasatinib]
Procedure, shortened: as §1

[4] = compound: Cc1ncc(-c2ccnc(Nc3ccc(S(C)(=O)=O)cc3)n2)n1C(C)C
Procedure, shortened: as §1

[5] = compound: Cn1cc(-c2ccc3c(c2)CCN3C(=O)Cc2cccc(C(F)(F)F)c2)c2c(N)ncnc21
Procedure, shortened: as §1

quisinostat = compound: Cn1cc(CNCC2CCN(c3ncc(C(=O)NO)cn3)CC2)c2ccccc21 [quisinostat]
Procedure, shortened: as §1

tipifarnib = compound: Cn1cncc1[C@@](N)(c1ccc(Cl)cc1)c1ccc2c(c1)c(-c1cccc(Cl)c1)cc(=O)n2C [tipifarnib]
Procedure, shortened: as §1

[6] = compound: NC(=O)Nc1cc(-c2cccc(F)c2)sc1C(=O)N[C@H]1CCCNC1
Procedure, shortened: as §1

[7] = compound: NC(=O)c1cnc(N[C@@H]2CCCC[C@@H]2N)nc1Nc1cccc(-n2nccn2)c1
Procedure, shortened: as §1

[8] = compound: NC1(c2ccc(-c3nc4ccn5c(=O)[nH]nc5c4cc3-c3ccccc3)cc2)CCC1
Procedure, shortened: as §1

Measured: log2 fold change

AMD1 (UniProt P17707)
inactive: lapatinib -0.125 | pictilisib 0.056 | crizotinib 0.035 | [1] -0.099 | duvelisib 0.12 | gandotinib 0.107 | tozasertib 0.05 | doramapimod 0.316 | bafetinib -0.07 | [2] 0.048 | nilotinib -0.05 | [3] -0.04 | dasatinib -0.031 | [4] -0.001 | [5] 0.055 | quisinostat -0.145 | tipifarnib -0.005 | [6] 0.151 | [7] 0.229 | [8] -0.022

ALDH1B1 (UniProt P30837)
inactive: lapatinib -0.012 | pictilisib 0.008 | crizotinib -0.007 | [1] -0.024 | duvelisib 0.058 | gandotinib 0.052 | tozasertib 0.021 | doramapimod -0.017 | bafetinib -0.049 | [2] -0.041 | nilotinib 0.096 | [3] -0.015 | dasatinib -0.022 | [4] 0.013 | [5] 0.034 | quisinostat 0.118 | tipifarnib 0.05 | [6] 0.046 | [7] 0.011 | [8] 0.003

APAF1 (UniProt O14727)
UniProt O14727, sequence (O14727 whole entry, looked up): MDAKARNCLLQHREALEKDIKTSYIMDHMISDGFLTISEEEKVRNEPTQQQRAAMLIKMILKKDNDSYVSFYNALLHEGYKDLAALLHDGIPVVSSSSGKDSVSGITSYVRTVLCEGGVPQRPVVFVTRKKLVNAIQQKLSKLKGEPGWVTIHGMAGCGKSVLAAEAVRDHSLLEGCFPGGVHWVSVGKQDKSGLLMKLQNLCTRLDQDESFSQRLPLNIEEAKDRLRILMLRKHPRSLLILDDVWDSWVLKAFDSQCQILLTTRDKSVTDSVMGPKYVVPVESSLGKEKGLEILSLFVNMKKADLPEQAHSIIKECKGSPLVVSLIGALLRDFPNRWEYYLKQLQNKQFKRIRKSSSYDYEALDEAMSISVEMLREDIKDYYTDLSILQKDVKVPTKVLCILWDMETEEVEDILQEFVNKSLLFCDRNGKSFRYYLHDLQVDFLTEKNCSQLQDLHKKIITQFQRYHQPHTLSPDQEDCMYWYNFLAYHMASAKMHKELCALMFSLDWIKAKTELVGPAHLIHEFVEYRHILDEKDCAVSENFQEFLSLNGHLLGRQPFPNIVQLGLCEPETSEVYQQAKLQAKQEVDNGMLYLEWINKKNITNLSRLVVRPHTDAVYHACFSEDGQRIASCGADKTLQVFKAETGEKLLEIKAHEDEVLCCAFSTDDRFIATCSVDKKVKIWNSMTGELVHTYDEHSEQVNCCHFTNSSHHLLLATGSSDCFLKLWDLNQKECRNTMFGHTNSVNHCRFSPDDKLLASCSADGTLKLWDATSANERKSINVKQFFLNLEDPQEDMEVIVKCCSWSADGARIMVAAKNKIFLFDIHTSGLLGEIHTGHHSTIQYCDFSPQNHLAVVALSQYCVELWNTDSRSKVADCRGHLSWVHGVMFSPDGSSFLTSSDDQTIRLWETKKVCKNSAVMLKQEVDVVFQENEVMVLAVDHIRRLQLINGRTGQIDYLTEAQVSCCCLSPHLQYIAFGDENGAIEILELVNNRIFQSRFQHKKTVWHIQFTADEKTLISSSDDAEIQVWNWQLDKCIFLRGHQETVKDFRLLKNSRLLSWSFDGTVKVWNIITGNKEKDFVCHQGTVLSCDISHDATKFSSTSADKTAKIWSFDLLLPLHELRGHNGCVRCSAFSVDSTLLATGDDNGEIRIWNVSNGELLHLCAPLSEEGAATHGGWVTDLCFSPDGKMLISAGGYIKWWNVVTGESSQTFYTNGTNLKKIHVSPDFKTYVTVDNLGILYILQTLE
inactive: lapatinib 0.022 | pictilisib -0.068 | crizotinib -0.09 | [1] -0.015 | duvelisib -0.011 | gandotinib -0.058 | tozasertib -0.025 | doramapimod 0.05 | bafetinib 0.02 | [2] 0.061 | nilotinib -0.013 | [3] 0.116 | dasatinib -0.036 | [4] 0.025 | [5] 0.073 | quisinostat -0.091 | tipifarnib -0.026 | [6] 0.052 | [7] 0 | [8] 0.026

AP4B1 (UniProt Q9Y6B7)
UniProt Q9Y6B7, sequence (Q9Y6B7 whole entry, looked up): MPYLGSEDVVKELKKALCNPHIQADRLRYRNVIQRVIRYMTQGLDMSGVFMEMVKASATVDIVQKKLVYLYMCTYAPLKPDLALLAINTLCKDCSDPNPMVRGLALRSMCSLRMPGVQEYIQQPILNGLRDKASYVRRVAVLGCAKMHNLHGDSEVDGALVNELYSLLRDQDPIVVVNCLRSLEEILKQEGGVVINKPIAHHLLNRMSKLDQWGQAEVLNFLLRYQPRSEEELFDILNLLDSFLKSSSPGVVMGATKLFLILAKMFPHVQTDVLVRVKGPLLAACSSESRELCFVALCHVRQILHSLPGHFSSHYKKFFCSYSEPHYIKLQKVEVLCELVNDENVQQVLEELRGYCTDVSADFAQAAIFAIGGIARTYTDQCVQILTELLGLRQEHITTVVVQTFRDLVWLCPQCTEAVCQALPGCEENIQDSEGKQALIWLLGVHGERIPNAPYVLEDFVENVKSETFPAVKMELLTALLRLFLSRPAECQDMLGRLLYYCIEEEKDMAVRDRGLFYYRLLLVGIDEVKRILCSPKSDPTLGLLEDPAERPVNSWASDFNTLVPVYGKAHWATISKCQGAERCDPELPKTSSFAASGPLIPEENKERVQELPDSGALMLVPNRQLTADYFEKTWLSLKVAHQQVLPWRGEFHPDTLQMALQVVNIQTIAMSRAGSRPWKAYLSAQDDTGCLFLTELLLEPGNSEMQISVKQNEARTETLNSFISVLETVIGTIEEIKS
inactive: lapatinib 0.064 | pictilisib -0.142 | crizotinib 0.025 | [1] -0.106 | duvelisib -0.058 | gandotinib -0.023 | tozasertib -0.011 | doramapimod 0.019 | bafetinib -0.079 | [2] 0.135 | nilotinib 0.023 | [3] 0.011 | dasatinib 0.032 | [4] -0.013 | [5] 0.027 | quisinostat 0.018 | tipifarnib -0.051 | [6] 0.1 | [7] 0.028 | [8] 0.007

ALDH2 (UniProt P05091)
inactive: lapatinib 0 | pictilisib 0 | crizotinib -0.02 | [1] -0.012 | duvelisib -0.03 | gandotinib 0.011 | tozasertib 0.023 | doramapimod -0.023 | bafetinib 0.017 | [2] -0.077 | nilotinib 0.028 | [3] -0.017 | dasatinib 0.014 | [4] -0.013 | [5] 0.001 | quisinostat 0.121 | tipifarnib 0.039 | [6] 0.001 | [7] 0.016 | [8] -0.003

ARAF (UniProt P10398)
inactive: lapatinib -0.019 | pictilisib 0.011 | crizotinib -0.041 | [1] -0.045 | duvelisib -0.025 | gandotinib -0.077 | tozasertib -0.007 | doramapimod 0.006 | bafetinib -0.047 | [2] -0.031 | nilotinib -0.005 | [3] 0.018 | dasatinib 0.16 | [4] 0.022 | [5] 0.02 | quisinostat -0.069 | tipifarnib -0.023 | [6] 0.011 | [7] 0.018 | [8] -0.012

AMDHD2 isoform 3 (UniProt Q9Y303)
inactive: lapatinib 0.014 | pictilisib -0.081 | crizotinib 0.025 | [1] 0.006 | duvelisib -0.043 | gandotinib 0.008 | tozasertib -0.013 | doramapimod 0.003 | bafetinib 0.093 | [2] 0.009 | nilotinib 0.011 | [3] -0.076 | dasatinib -0.043 | [4] -0.027 | [5] 0.026 | quisinostat 0.035 | tipifarnib 0.01 | [6] -0.011 | [7] -0.022 | [8] 0.002

AKAP11 (UniProt Q9UKA4)
UniProt Q9UKA4, sequence (Q9UKA4 whole entry, looked up): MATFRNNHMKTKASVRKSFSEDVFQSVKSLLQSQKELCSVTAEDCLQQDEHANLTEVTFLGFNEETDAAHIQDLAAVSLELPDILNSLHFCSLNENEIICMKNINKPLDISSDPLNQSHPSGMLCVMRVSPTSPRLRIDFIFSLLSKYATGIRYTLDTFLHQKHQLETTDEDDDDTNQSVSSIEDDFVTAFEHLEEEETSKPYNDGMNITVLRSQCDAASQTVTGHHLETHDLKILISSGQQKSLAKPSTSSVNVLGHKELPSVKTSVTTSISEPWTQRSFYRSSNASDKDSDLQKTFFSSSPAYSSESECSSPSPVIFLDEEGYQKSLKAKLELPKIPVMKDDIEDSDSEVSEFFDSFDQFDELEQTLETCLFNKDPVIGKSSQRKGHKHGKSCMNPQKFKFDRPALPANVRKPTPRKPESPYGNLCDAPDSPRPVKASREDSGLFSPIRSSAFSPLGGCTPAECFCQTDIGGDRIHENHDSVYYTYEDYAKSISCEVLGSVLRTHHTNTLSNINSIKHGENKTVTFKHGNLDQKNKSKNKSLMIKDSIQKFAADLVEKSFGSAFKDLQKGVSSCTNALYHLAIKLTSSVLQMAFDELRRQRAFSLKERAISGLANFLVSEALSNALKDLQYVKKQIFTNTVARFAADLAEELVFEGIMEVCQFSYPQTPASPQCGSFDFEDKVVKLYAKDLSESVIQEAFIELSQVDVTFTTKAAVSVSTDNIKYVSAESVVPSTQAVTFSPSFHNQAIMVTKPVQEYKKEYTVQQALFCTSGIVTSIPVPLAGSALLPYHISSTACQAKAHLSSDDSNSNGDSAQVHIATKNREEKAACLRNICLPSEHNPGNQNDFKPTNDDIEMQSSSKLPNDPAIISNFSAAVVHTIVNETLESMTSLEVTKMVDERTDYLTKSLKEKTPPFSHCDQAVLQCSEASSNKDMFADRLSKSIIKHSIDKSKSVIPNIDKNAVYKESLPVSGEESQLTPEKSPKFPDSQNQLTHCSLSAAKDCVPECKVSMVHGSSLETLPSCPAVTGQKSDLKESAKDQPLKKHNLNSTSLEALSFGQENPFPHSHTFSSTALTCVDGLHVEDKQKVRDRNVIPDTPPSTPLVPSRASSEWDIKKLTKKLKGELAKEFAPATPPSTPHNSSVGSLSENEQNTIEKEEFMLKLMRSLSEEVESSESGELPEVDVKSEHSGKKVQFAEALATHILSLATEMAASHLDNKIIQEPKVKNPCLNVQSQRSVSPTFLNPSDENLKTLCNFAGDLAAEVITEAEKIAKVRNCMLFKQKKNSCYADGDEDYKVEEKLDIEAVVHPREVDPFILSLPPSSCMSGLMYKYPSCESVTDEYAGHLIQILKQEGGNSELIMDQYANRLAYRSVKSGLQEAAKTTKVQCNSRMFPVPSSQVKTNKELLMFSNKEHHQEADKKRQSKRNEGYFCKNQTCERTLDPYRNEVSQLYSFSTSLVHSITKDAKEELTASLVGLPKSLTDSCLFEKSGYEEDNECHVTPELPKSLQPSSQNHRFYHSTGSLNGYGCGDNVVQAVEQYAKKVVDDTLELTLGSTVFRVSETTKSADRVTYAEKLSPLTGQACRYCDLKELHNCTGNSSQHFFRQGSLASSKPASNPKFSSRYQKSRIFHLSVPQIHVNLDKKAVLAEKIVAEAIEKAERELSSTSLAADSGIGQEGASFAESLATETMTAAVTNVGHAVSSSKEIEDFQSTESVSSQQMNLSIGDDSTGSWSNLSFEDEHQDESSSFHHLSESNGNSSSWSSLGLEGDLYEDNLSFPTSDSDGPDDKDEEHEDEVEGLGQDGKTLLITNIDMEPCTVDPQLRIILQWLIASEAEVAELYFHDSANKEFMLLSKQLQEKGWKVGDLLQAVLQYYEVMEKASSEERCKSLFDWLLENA
inactive: lapatinib 0.021 | pictilisib -0.08 | crizotinib 0.025 | [1] -0.02 | duvelisib 0.015 | gandotinib -0.176 | tozasertib 0.061 | doramapimod -0.036 | bafetinib -0.084 | [2] -0.005 | nilotinib -0.001 | [3] -0.06 | dasatinib -0.074 | [4] 0.188 | [5] 0.092 | quisinostat 0.012 | tipifarnib 0.022 | [6] 0.008 | [7] 0.014 | [8] -0.05

ANKRD27 (UniProt Q96NW4)
UniProt Q96NW4, sequence (Q96NW4 whole entry, looked up): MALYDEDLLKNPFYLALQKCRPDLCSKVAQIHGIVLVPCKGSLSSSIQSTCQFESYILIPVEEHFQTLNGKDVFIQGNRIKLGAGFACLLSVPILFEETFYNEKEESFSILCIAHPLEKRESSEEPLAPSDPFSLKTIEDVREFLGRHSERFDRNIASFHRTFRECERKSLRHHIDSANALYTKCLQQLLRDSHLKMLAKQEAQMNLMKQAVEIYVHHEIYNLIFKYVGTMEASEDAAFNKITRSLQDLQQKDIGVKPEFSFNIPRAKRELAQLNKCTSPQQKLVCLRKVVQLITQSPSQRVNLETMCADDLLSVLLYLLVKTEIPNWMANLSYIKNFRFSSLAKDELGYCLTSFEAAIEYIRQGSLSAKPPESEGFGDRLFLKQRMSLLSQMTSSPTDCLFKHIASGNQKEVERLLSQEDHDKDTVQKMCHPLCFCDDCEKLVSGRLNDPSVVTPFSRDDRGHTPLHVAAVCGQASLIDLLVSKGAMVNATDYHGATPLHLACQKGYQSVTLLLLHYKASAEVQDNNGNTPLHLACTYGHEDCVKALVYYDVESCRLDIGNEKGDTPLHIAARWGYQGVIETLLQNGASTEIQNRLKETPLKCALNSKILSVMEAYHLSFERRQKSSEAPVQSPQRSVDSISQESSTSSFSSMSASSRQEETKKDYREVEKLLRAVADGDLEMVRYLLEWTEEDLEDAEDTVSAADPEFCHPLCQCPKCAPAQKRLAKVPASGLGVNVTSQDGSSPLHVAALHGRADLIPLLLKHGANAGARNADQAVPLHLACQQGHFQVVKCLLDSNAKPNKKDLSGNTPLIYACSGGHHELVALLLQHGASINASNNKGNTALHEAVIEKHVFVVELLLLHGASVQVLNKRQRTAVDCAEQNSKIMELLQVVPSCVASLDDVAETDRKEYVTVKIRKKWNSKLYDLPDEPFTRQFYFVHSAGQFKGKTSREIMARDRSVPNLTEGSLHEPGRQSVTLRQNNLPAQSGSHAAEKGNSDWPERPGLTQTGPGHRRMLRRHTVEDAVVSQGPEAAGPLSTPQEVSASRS
inactive: lapatinib 0.025 | pictilisib -0.026 | crizotinib -0.095 | [1] -0.03 | duvelisib -0.025 | gandotinib 0.049 | tozasertib 0.002 | doramapimod -0.009 | bafetinib -0.059 | [2] 0.022 | nilotinib 0.016 | [3] 0.049 | dasatinib -0.01 | [4] 0.061 | [5] -0.023 | quisinostat -0.177 | tipifarnib -0.067 | [6] 0.05 | [7] 0.025 | [8] -0.033

ACAT1 (UniProt P24752)
inactive: lapatinib -0.024 | pictilisib -0.013 | crizotinib 0.029 | [1] -0.018 | duvelisib -0.016 | gandotinib 0.03 | tozasertib -0.009 | doramapimod -0.005 | bafetinib 0.026 | [2] 0.008 | nilotinib 0.028 | [3] -0.021 | dasatinib 0.015 | [4] 0.019 | [5] -0.029 | quisinostat -0.006 | tipifarnib 0.044 | [6] -0.001 | [7] -0.005 | [8] 0.021

AK4 (UniProt P27144)
inactive: lapatinib -0.003 | pictilisib -0.033 | crizotinib 0.028 | [1] -0.027 | duvelisib 0.014 | gandotinib -0.019 | tozasertib 0.052 | doramapimod 0.03 | bafetinib -0.024 | [2] 0.012 | nilotinib -0.006 | [3] 0.003 | dasatinib -0.04 | [4] 0.042 | [5] 0.04 | quisinostat -0.012 | tipifarnib 0.001 | [6] 0.018 | [7] -0.023 | [8] -0.012

ACTG1 (UniProt K7EM38)
inactive: lapatinib -0.08 | tozasertib 0.207 | [7] 0.171

ANKRD40 (UniProt Q6AI12)
inactive: pictilisib -0.116 | crizotinib -0.022 | [1] -0.018 | duvelisib -0.171 | gandotinib -0.032 | tozasertib 0.249 | doramapimod -0.027 | bafetinib -0.149 | [2] -0.067 | nilotinib -0.04 | [3] -0.115 | dasatinib 0.197 | [4] 0.071 | [5] -0.064 | quisinostat -0.161 | tipifarnib 0.137 | [6] -0.001 | [8] -0.119

ADK, A0A5F9ZH76
inactive: lapatinib -0.013 | pictilisib -0.074 | bafetinib 0.147 | nilotinib -0.267 | [3] 0.089 | [4] 0.065 | tipifarnib 0.487 | [7] -0.083

ANKRD44 isoform 2 (UniProt Q8N8A2)
active: [1] -1.57 | [2] 0.766
inactive: lapatinib -0.004 | pictilisib 0.046 | gandotinib 0.465 | tozasertib 0.12 | bafetinib -0.405 | nilotinib -0.19 | [3] -0.03 | [4] -0.216 | tipifarnib 0 | [7] -0.019 | [8] 0.025

AP3D1 isoform 2 (UniProt O14617)
inactive: lapatinib 0.084 | [1] 0.19 | gandotinib -0.429 | [2] -0.084 | nilotinib -0.287 | [3] 0.035 | [4] 0.376 | tipifarnib -0.132 | [7] 0.034 | [8] -0.121

AGGF1 (UniProt Q8N302)
inactive: lapatinib -0.046 | pictilisib -0.133 | crizotinib -0.028 | [1] -0.193 | gandotinib 0.139 | tozasertib 0.04 | doramapimod -0.011 | bafetinib 0.047 | [2] 0.268 | nilotinib 0.02 | [3] 0.055 | [4] 0.087 | quisinostat -0.041 | tipifarnib -0.06 | [6] -0.007 | [7] 0.075 | [8] 0.024
